# In PubChem BioAssay (Tox21):
# A number with no mark means an inactive call. Activity calls are given as the source filed them. Calls come from the whole dose curve; as a rule, active = well fitted curve in the direction sought with a large enough effect in the repeat runs; inconclusive = weak or mixed curves; inactive = flat fitted curve, though single readings scatter.
# Assay: qHTS assay to test for compound auto fluorescence at 460 nm (blue) in HEK293 cell free culture (AID 720681)
# Details: cell-free medium, autofluorescence 405/460 nm (blue); series mostly up to 91.3 µM; fluorescence, % of fluorescent control: at the top concentration
# Text: U.S. Tox21 Program National Center for Advancing Translational Sciences [NCATS] NIH Chemical Genomics Center [NCGC] U.S. Environmental Protection Agency [EPA] National Institutes of Environmental Health Sciences [NIEHS] National Toxicology Program [NTP] U.S. Food and Drug Administration [FDA] Tox21 Assay Overview: Compound auto fluorescence often interferes with screening of the compound library against various biological targets and signaling pathways. Some of these compounds may have fluorophoric properties. Such properties may interfere with the assay outputs resulting in false positives and/or negatives. To decrease such complications and ensure the compound activities are relevant in terms of biological response, the Tox21 10K compound library was screened for auto fluorescence. From the fluorophores used as reporter signals in our screening assays, the auto fluorescence equivalencies of compounds against three fluorophores have been evaluated: Triamterene, Fluorescein and Rose Bengal sodium for blue, green and red fluorescence, respectively. The fluorescence intensities were measured using Excitation/Emission wavelengths at 405/460nm, 485/535nm and 540/590nm for blue, green and red labels, respectively. This assay includes the blue fluorescence data.
# Tox21 Assay Protocol Summary: 5 uL of culture medium (DMEM containing 10% FBS) per well was dispensed into black wall/clear bottom 1536-well plates using a Multidrop Combi Dispenser (ThermoFisher Scientific, Waltham, MA). After 23 nL compound or DMSO vehicle was transferred into assay plate by a pintool work station (Kalypsys, San Diego, CA), fluorescence intensities in the assay plates were measured by an Envision (PerkinElmer, Shelton, CT) plate reader using three labels for measuring blue, green and red fluorescence at […] 460, 535 and 590nm respectively.
# % is set by controls: 0 for no effect and ±100 for the full control effect.
Structure (SMILES),"fluorescence, % of fluorescent control",outcome
CCC(C)(C#N)N=NC(C)(C#N)CC (stereo not given),-0.0938%,
CC(C)(C)C(=O)C(Cl)Cl,-0.0464%,
Nc1c(Cl)c(F)nc(OCC(=O)O)c1Cl,0.0189%,
CCN(CCO)CCn1c(Cc2ccccc2)nc2c1c(=O)n(C)c(=O)n2C,0.114% [at 46 µM],
ClCCCCCCCl,0.142%,
c1cncc([C@@H]2CCCCN2)c1,-0.176%,
CN(CCO)CCO,0.0083% [at 95.7 µM],
NC(=O)OCCCc1ccccc1,-0.0173% [at 46 µM],
N[C@@H]1C[C@H]1c1ccccc1,0.398% [at 46 µM],
CCCN1CCC[C@@H]2Cc3[nH]ncc3C[C@H]21,-0.0861% [at 46 µM],
CCCCCCCC(=O)Cl,0.0288%,
C/C=C/CC#N,-0.0226% [at 95.7 µM],
CC(C)(C)c1cc(O)ccc1O,,inactive
CCSC(=O)Cl,0.0226% [at 95.7 µM],
N#CN=C1SCCN1Cc1ccc(Cl)nc1,-0.228%,
O=C(Cl)C(Cl)Cl,0.0164%,
CCOC(=O)COc1ccc(Cl)cc1Cl,0.0138%,
COc1ccccc1OC,-0.0135%,
Cn1c(CCCC(=O)O)nc2cc(N(CCCl)CCCl)ccc21,0.0895% [at 46 µM],
O=C1CCCCC1Cl (stereo not given),-0.0848% [at 95.7 µM],

Structure (SMILES),"fluorescence, % of fluorescent control",outcome
CN(C)C(=O)Oc1cc(OC(=O)N(C)C)cc(C(O)CNC(C)(C)C)c1 (stereo not given),0.0217% [at 18.6 µM],
O=[N+]([O-])c1cccc(CCl)c1,0.0208% [at 95.7 µM],
C(COCC1CO1)OCC1CO1 (stereo not given),-0.0114%,
CCCC[N+](=O)[O-],0.0008%,
O=C(Cl)CCl,-0.142%,
CC1NCCOC1c1ccccc1 (stereo not given),-0.0045% [at 46 µM],
O=C(O)CBr,-0.159%,
CN(C)C1CCCCC1,0.0382%,
NC(=O)CS(=O)C(c1ccccc1)c1ccccc1 (stereo not given),0.194% [at 46 µM],
CCOC1Oc2ccc(OS(C)(=O)=O)cc2C1(C)C (stereo not given),0.0767%,
CCOC(=O)CCl,-0.221%,
NCC1(CC(=O)O)CCCCC1,0.0173% [at 18.6 µM],
ClCCCCl,0.0284% [at 95.7 µM],
ClCC1CO1 (stereo not given),,inactive
CC(=NC#N)N(C)Cc1ccc(Cl)nc1,-0.0773%,
CC(C)c1ccc(O)cc1,0.175%,
Cc1ccc(-c2nc3ccc(C)cn3c2CC(=O)N(C)C)cc1,1.84% [at 46 µM],
C=C(Cl)CSC(=S)N(CC)CC,-0.163% [at 95.7 µM],
C[N+]1(C)CCCCC1,0.0497%,
CCC(C(N)=O)N1CCCC1=O (stereo not given),-0.0337% [at 46 µM],
